Source: PubChem (National Center for Advancing Translational Sciences (NCATS))
NPC1 promoter act – qHTS Assay for NPC1 Promoter Activators. Huh7 NPC1 promoter luciferase reporter, 24 h. Potency, µM (doses to about 9.22 µM), inactives show at the top dose activation, hits mostly activators. 2.4% of 320,000 active. AID 485313, 2010; also: % of control where 0% means no effect; nearly all actives have a fitted effect of over 60% in size
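Readout is luciferase luminescence, reflecting NPC1 promoter activation in stably transfected Huh7 cells after 24 h compound exposure at 37 °C in reduced-serum medium with 10% FBS.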
ELG1 DNA repair – qHTS screen for small molecules that inhibit ELG1-dependent DNA repair in human embryonic kidney (HEK293T) cells expressing luciferase-tagged ELG1. Potency, µM (titrated, usually from 46.1 µM), inactives show at the highest dose activity change, negative = inhibition, most hits filed as inhibitors. AID 504467, 2011. HEK293T ELG1-luciferase reporter, luminescence, 16 h; DNA damage induced by 5-fluorouridine. 2.3% of 330,000 active; also: % is scaled to controls: 0 for no effect and ±100 for the full control effect; nearly all actives have a fitted effect of over 55% in size
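Cells (2,000 per well) received 5-fluorouridine plus test compound or DMSO and were incubated 16 hr at 37 °C, 5% CO2. Luciferase activity was read by luminescence 30 min after ONE-Glo addition; signal suppression marked inhibition of damage-induced ELG1 function.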
SMN2 splice up – qHTS Assay for Enhancers of SMN2 Splice Variant Expression; 2.8% of 210,000 active; HEK293 SMN2-luciferase splicing reporter, luminescence, 30-36 h; AID 1458, 2008; Potency, µM (titrated, usually from 46.1 µM), inactives show at the top dose activity change, positive = activation, most hits filed as activators; also: % of control where 0% means no effect; nearly all actives have a fitted effect of over 55% in size
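qHTS luciferase splicing reporter: luminescence rises when SMN2 exon 7 is included in transfected HEK293 cells. Compound exposure lasted 30-36 h at 37C, with 4.5 mM final sodium butyrate as control, followed by a ONE-Glo read.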
Rab9 promoter act – qHTS Assay for Rab9 Promoter Activators; 2.8% of 320,000 active; Huh7 Rab9 promoter-luciferase reporter, luminescence, 24 h; Potency, µM (top dose mostly 9.22 µM), inactives show at the top dose activation, negative = inhibition, usual class: activators; also: % of control where 0% means no effect; nearly all actives have a fitted effect of over 60% in size
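Stable Rab9-luc Huh7, 1500 cells/well, 2 h settle; cmpd in DMSO, 24 h, 37 °C/5% CO2; luciferase reagent 10 min RT; luminescence.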
FLuc modulator – qHTS profiling assay for firefly luciferase inhibitor/activator using purifed enzyme and Km concentrations of substrates (counterscreen for miR-21 project). purified FLuc, Km substrates, luminescence inhibition. AID 588342, 2011. Luciferin 4-monooxygenase (Photinus pyralis), P08659. 6.9% of 360,000 active. Potency, µM (top dose mostly 57.5 µM), for the others: at the highest dose activity change, negative = inhibition, usual class: inhibitors;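 also: plate controls were vehicle for no effect and reference inhibitor for full effect; nearly all actives have a fitted effect of over 55% in size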
Target sequence (P08659 whole entry, looked up): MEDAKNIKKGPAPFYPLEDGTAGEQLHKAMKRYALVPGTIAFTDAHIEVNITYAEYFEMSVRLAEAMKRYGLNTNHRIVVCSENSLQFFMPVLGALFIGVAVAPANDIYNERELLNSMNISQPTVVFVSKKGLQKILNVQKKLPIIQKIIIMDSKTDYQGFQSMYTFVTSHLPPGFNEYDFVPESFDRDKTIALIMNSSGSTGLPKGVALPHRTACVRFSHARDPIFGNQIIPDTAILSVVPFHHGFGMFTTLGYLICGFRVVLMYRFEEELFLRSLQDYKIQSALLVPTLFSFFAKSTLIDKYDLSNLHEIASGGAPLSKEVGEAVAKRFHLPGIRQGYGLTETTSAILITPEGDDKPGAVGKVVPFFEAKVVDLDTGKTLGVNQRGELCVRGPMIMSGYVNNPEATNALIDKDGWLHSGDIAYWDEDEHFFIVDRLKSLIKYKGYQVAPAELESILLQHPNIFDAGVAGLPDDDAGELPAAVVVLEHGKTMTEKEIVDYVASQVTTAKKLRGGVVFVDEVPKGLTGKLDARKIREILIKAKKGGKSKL
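Purified P. pyralis luciferase, 10 nM final, with Km-level 10 uM D-luciferin and 10 uM ATP in 50 mM Tris acetate pH 7.5, 10 mM Mg acetate, 0.01% Tween-20, 0.05% BSA; 6-point qHTS titration about 60 µM downward; luminescence read.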
ELG1 genotoxic – qHTS screen for small molecules that induce genotoxicity in human embryonic kidney (HEK293T) cells expressing luciferase-tagged ELG1. HEK293T ELG1-luciferase reporter, luminescence, 16 h. 1.3% of 330,000 active. Potency, µM (top dose mostly 46 µM), for the others: top-dose activity change, positive = activation, hits mostly activators. AID 504466, 2011; also: % of control where 0% means no effect; nearly all actives have a fitted effect of over 60% in size
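16 hr compound incubation (37 °C, 5% CO2) of HEK293T cells carrying luciferase-tagged ELG1; luciferase then measured by ONE-Glo luminescence after 30 min at RT.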
Numbers without * were called inactive; ? = inconclusive; . = not tested or not shown; [ ] = another dose, or the depositor's remark. Most compounds without a hit are left out; they make up all but 9.2% or so of the library. Calls follow the shape of the dose curve; as a rule, active = well fitted curve in the direction sought with a large enough effect; inconclusive = small, poorly fitted or top-dose-only effect, or another doubt; inactive = no such curve, though single readings can be large; an effect the other way counts as inactive or inconclusive. Potency is read from the fitted curve at half-maximal effect.

SMILES	NPC1 promoter act	ELG1 DNA repair	SMN2 splice up	Rab9 promoter act	FLuc modulator	ELG1 genotoxic
O=C(Nc1cccc(F)c1)c1ccc(CSc2ccccc2)o1	23%	?	?	21%	19µM*	19%
CNC(=S)Nc1cccc(C(=O)OC)c1	3.5µM*	?	.	2µM*	-3%	18%
CCOC(=O)c1ccccc1NC(=O)CN1C(=O)CC(c2ccccc2)Sc2ccccc21 (stereo unspecified)	.	.	-26%	.	-14%	.
COc1ccc(C(CNC(=O)c2ccc(-c3nc4ccccc4s3)o2)N2CCCC2)cc1 (stereo unspecified)	-1%	?	.	1%	19µM*	-3%
C/C(=N\Nc1ccc(Cl)c(C(=O)O)c1)c1ccc(N2CCOCC2)cc1	27%	?	.	?	24µM*	?
CCSc1nnc(NC(=O)c2cccc3ccccc23)s1	-1%	16%	3%	-3%	-2%	1%
CC(=O)c1ccc(NC(=O)C(C)NCc2ccccc2Cl)cc1 (stereo unspecified)	-3%	-4%	7%	11%	2%	5%
Cc1cccc(-c2cc(C(=O)Nc3ccc4c(c3)OCCO4)c3ccccc3n2)c1	-1%	?	-9%	14%	6.7µM*	-7%
O=C(Nc1cccc(Cl)c1)c1cccnn1	-4%	?	.	4%	1%	5%
COC(=O)C1=C(C)NC(C)=C(C(=O)OCC2CCCO2)C1c1ccc(Cl)c([N+](=O)[O-])c1 (stereo unspecified)	-1%	10µM*	.	-7%	3%	-20%
Cc1cc(N/N=C/c2ccccc2O)nc(-c2ccccc2O)n1	-1%	?	-17%	-3%	8.5µM*	-1%
COc1ccc(OC)c(CCNC(=O)CS(=O)(=O)Cc2nc(-c3ccccc3C)oc2C)c1	0%	?	-12%	-7%	-1%	-6%
Cc1ccc(N(Cc2cc3ccc(C)cc3[nH]c2=O)S(=O)(=O)c2ccccc2)cc1	-1%	13%	.	-2%	0%	-10%
CCN(CC)S(=O)(=O)c1cccc(C(=O)NC(C(=O)Nc2nnc(C)s2)C(C)C)c1 (stereo unspecified)	0%	-30%	-15%	-4%	3%	-3%
O=C(NC1CCSc2ccccc21)c1cccc(Cl)c1 (stereo unspecified)	2%	?	.	3%	1%	-7%
Cc1ccc(CNC(=O)CSc2ncc3c(n2)-c2cc(Cl)ccc2N(C)S3(=O)=O)cc1	.	.	.	.	4%	.
COc1ccccc1NC(=O)COC(=O)CNC(=O)c1ccc(OC)c(OC)c1	14%	?	5µM*	21%	-1%	18µM*
COc1ccc(C(=O)Nn2c(SCC(=O)NC3CCCC3)nc3ccccc3c2=O)cc1	3.2µM*	?	-41%	0.89µM*	9.5µM*	?
CCN(c1ccccc1)S(=O)(=O)c1ccc(C(=O)Nc2nnc(-c3ccco3)o2)cc1	-11%	?	-76%	-10%	?	-8%
COc1ccc(OC)c(NC(=O)c2ccc(NC(C)=O)cc2)c1	-2%	0%	.	-2%	-9%	0%
Cc1cc(Br)cc2c(C(=O)NCC3CCCO3)cc(-c3ccccc3)nc12 (stereo unspecified)	12%	?	.	17%	1.3µM*	?
COc1ccc(/C=N/NC(=O)c2ccc3c(c2)OCO3)cc1	27%	?	.	26%	5.4µM*	10%
Cc1cccc(C(=O)Nc2sc(C)c(-c3ccccc3)c2C#N)c1	2.8µM*	?	?	1.6µM*	4.3µM*	?
COCCCn1c(-c2ccc(S(=O)(=O)N3CCOCC3)cc2)csc1=Nc1ccccc1	-9%	6.5µM*	-24%	-21%	-2%	8%
N/C(=N\OC(=O)Cc1ccccc1)c1cccc(Br)c1	0%	?	6%	1%	17µM*	8%
SMILES	NPC1 promoter act	ELG1 DNA repair	SMN2 splice up	Rab9 promoter act	FLuc modulator	ELG1 genotoxic
N#Cc1ccccc1/C=N/Nc1nc(-c2ccccc2)c2cc(Cl)ccc2n1	-3%	0%	9%	-4%	-1%	15%
Cc1ccc(N(CC(O)CON=C2c3ccccc3-c3ccccc32)S(C)(=O)=O)cc1 (stereo unspecified)	.	.	-8%	.	-5%	.
Cc1cc(Cl)ccc1NC(=O)CSc1nnc(-c2ccncc2)n1Cc1ccco1	0%	?	-15%	1%	1%	-5%
Cc1cccc(NC(=O)c2cc(-c3cc(C)ccc3O)n[nH]2)c1	1.1µM*	?	.	?	3µM*	?
O=C(CSc1nnc(-c2ccc(F)cc2)o1)N1CCCCC1	?	?	.	?	?	21µM*
COc1ccc(OC)c(Nc2ncnc3sc(-c4ccccc4)cc23)c1	2%	-26%	11%	-6%	?	-1%
c1ccc(-c2nccc(-c3ccco3)n2)nc1	1%	?	13%	-2%	-19%	1%
Cc1cc(NC(=O)c2ccc3[nH]c(C)c(C)c3c2)ccn1	0%	6%	.	-1%	15µM*	-5%
COc1ccc(NC(=O)c2c(NC(=O)c3cccc(C)c3)sc3c2CCC3)cc1	.	.	-7%	.	?	.
CCc1cccc(C)c1NC(=O)C1CCCN1C(=O)NCc1ccccc1 (stereo unspecified)	-5%	-1%	.	-2%	1%	0%
CC(C)CN1C(=O)C(=O)N(CC(=O)N(C)CC(=O)Nc2ccc(F)cc2)C1=O	-3%	7%	.	0%	.	4%
O=C(Nc1nc2ccc([N+](=O)[O-])cc2s1)c1ccco1	1.6µM*	?	3.5µM*	0.79µM*	2.1µM*	-10%
CCCc1cc(=O)oc2cc(O[C@@H]3O[C@H](CO)[C@@H](O)[C@H](O)[C@H]3O)ccc12	0%	-18%	.	-1%	2%	-8%
O=C(Nc1ccc(CN2CCOCC2)cc1)c1ccc(Br)cc1	?	-6%	.	12%	?	?
Cn1cccc1/C=C(/C#N)C(N)=S	-2%	-24%	16%	2%	-11%	-1%
Cc1cccc(/C(N)=N/OC(=O)c2cccs2)c1	1.1µM*	?	?	1.3µM*	0.76µM*	?
COc1ccc(C(=O)Nn2c(SCC(=O)NCC3CCCO3)nc3ccccc3c2=O)cc1 (stereo unspecified)	0.5µM*	?	-90%	0.4µM*	0.76µM*	?
O=C(c1cc(-c2ccc(Cl)c(Cl)c2)on1)N1CCCCCC1	2µM*	?	.	2.8µM*	4.8µM*	?
Nc1nonc1C(=O)N/N=C/c1cc2c(cc1Br)OCO2	-6%	5%	.	-1%	?	16%
